The record followed here is the supplement of paper PMC6607015.

Structures can show the parent of a compound that is named as a salt.

Conditions in all cases: compound concentration in added solution (µM; 5 µl added to 20 µl cells): 10; 18 h
In assay [1] the test system is A431. Briefly: LBPA endosome anti-LBPA integrated intensity (sum per cell), Z-score; higher = more LBPA staining. In short, it runs like this: (§1)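 Four 20× images per well were taken of HeLa MZ or A431 cells that had been seeded at 3,500 per well in 20 µl onto 5 µl of 10 µM compound solution in duplicate 384-well imaging plates. Before imaging, cells were incubated 18 h, fixed in 4% PFA and stained with 6C4 anti-LBPA antibody, filipin, propidium iodide and CellTracker green. Values are Z-scores normalised in AcuityXpress from MetaXpress-derived per-cell integrated LBPA or filipin intensity, either whole-cell or within LBPA endosomes.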

Assay [2] relates to HeLa MZ. The assay is described as above. In a few lines:
as §1

The test system of assay [3] is A431. In words: whole-cell filipin (free cholesterol) integrated intensity, Z-score; higher = more cholesterol staining. In short, it runs like this:
as §1

In assay [4] the test system is HeLa MZ. The assay is described as above. In short, it runs like this:
as §1

For assay [5], the system named is A431. In words: filipin (cholesterol) integrated intensity within LBPA endosomes, Z-score; higher = more cholesterol in LBPA endosomes. In a few lines:
as §1

The subject of assay [6] is HeLa MZ. Described as above. In short, it runs like this:
as §1

Regarding `CO[C@@]1(NC(=O)Cc2cccs2)C(=O)N2C(C(=O)O)=C(COC(N)=O)CS[C@@H]21` [Cefoxitin sodium salt], the “LBPA endosome anti-LBPA integrated intensity (z-score)” value was -0.479 in the assay on A431 [1] and 0.482 in the assay with HeLa MZ [2]. The “whole-cell filipin (z-score)” value was -0.426 in the assay on A431 [3] and -0.439 in the assay on HeLa MZ [4]. For the same compound, the “filipin (z-score)” value in the assay on A431 [5] was -0.487; in the assay on HeLa MZ [6] it was -0.515.
Consider `N#Cc1ccc(C(c2ccc(C#N)cc2)n2cncn2)cc1` [Letrozole], for which the figures for the “LBPA endosome anti-LBPA integrated intensity (z-score)” value in the assay on A431 [1] and in the assay on HeLa MZ [2] were -0.371 and 0.276, respectively. For the same compound, the “whole-cell filipin (z-score)” value with A431 [3] worked out at 0.375; in the assay with HeLa MZ [4], 0.337. Further, the “filipin (z-score)” value was -0.552 with A431 [5] and -0.548 in the assay with HeLa MZ [6].
For `Cc1ccc(C(=O)c2ccc(CC(=O)O)n2C)cc1` [Tolmetin sodium salt dihydrate], the “LBPA endosome anti-LBPA integrated intensity (z-score)” value in the assay with A431 [1] was -0.35; with HeLa MZ [2] it was -0.0177. Further, the “whole-cell filipin (z-score)” value is -0.301 in the assay with A431 [3] and -0.429 in the assay on HeLa MZ [4]. For the same compound, the “filipin (z-score)” value with A431 [5] was -0.412; in the assay with HeLa MZ [6] it was -0.483.
In the case of `COc1ccc([C@@H]2Sc3ccccc3N(CCN(C)C)C(=O)[C@@H]2OC(C)=O)cc1` [Diltiazem hydrochloride], the entries for the “LBPA endosome anti-LBPA integrated intensity (z-score)” value in the assay on A431 [1] and with HeLa MZ [2] were -0.508 and 0.314, respectively. Moreover, the “whole-cell filipin (z-score)” value is -0.778 in the assay on A431 [3] and -0.456 with HeLa MZ [4]. The entries for the “filipin (z-score)” value in the assay on A431 [5] and in the assay on HeLa MZ [6] were -0.362 and -0.144, respectively.
Turning to `CC(=O)[C@@]1(O)CC[C@H]2[C@@H]3C[C@H](C)C4=CC(=O)C=C[C@]4(C)[C@@]3(F)[C@@H](O)C[C@@]21C` [Fluorometholone], the “LBPA endosome anti-LBPA integrated intensity (z-score)” value in the assay on A431 [1] was -0.292; in the assay with HeLa MZ [2], -0.618. The “whole-cell filipin (z-score)” value is -0.262 in the assay on A431 [3] and -0.2 in the assay with HeLa MZ [4]. Also, the results for the “filipin (z-score)” value in the assay with A431 [5] and with HeLa MZ [6] were -0.289 and -0.522, respectively.
For `NC(=O)N1c2ccccc2CC(=O)c2ccccc21` [Oxcarbazepine], the figures for the “LBPA endosome anti-LBPA integrated intensity (z-score)” value in the assay on A431 [1] and in the assay with HeLa MZ [2] were -0.669 and -1.06, respectively. Further, the “whole-cell filipin (z-score)” value was -0.767 in the assay on A431 [3] and -1.13 in the assay on HeLa MZ [4]. For the same compound, the “filipin (z-score)” value was -0.582 in the assay with A431 [5] and -0.729 with HeLa MZ [6].
In the case of `CN[C@@H]1[C@H](O[C@H]2[C@H](O[C@H]3[C@H](O)[C@@H](O)[C@H](NC(=N)N)[C@@H](O)[C@@H]3NC(=N)N)O[C@@H](C)[C@]2(O)CO)O[C@@H](CO)[C@H](O)[C@H]1O` [Dihydrostreptomycin sulfate], the “LBPA endosome anti-LBPA integrated intensity (z-score)” value is -0.602 in the assay on A431 [1] and -1.07 in the assay on HeLa MZ [2]. Also, the “whole-cell filipin (z-score)” value in the assay on A431 [3] is -1; in the assay with HeLa MZ [4], -0.938. Also, the “filipin (z-score)” value is -0.56 with A431 [5] and -0.704 in the assay on HeLa MZ [6].
Turning to `CO[C@@H]1[C@@H](O[C@@H]2O[C@H](C)[C@@H](O[C@H]3C[C@@](C)(O)[C@@H](OC(=O)CC(C)C)[C@H](C)O3)[C@H](N(C)C)[C@H]2O)[C@@H](CC=O)C[C@@H](C)[C@@H](O)/C=C/C=C/C[C@@H](C)OC(=O)C[C@H]1OC(C)=O` [Josamycin], the “LBPA endosome anti-LBPA integrated intensity (z-score)” value with A431 [1] is 0.115; with HeLa MZ [2], -0.222. In addition, the “whole-cell filipin (z-score)” value is -0.459 in the assay on A431 [3] and -0.645 in the assay with HeLa MZ [4]. Besides, the “filipin (z-score)” value with A431 [5] was -0.106; with HeLa MZ [6] it was -0.348.
Turning to `CCC(C)n1ncn(-c2ccc(N3CCN(c4ccc(OCC5COC(Cn6cncn6)(c6ccc(Cl)cc6Cl)O5)cc4)CC3)cc2)c1=O` (configuration not stated) [Itraconazole], the “LBPA endosome anti-LBPA integrated intensity (z-score)” value in the assay on A431 [1] was 1.31; in the assay on HeLa MZ [2], 0.474. The entries for the “whole-cell filipin (z-score)” value in the assay with A431 [3] and in the assay on HeLa MZ [4] were 2.3 and 2.36, respectively. In addition, the “filipin (z-score)” value stood at 2.02 in the assay on A431 [5] and 1.87 in the assay on HeLa MZ [6].
Take `Cc1c(-c2ccccc2)oc2c(C(=O)OCCN3CCCCC3)cccc2c1=O` [Flavoxate hydrochloride]: the entries for the “LBPA endosome anti-LBPA integrated intensity (z-score)” value in the assay on A431 [1] and in the assay on HeLa MZ [2] were -0.643 and -0.619, respectively. Further, the results for the “whole-cell filipin (z-score)” value in the assay on A431 [3] and in the assay with HeLa MZ [4] were -0.892 and -0.899, respectively. For the same compound, the results for the “filipin (z-score)” value in the assay on A431 [5] and with HeLa MZ [6] were -0.515 and -0.534, respectively.
With `Clc1ccc2c(c1)C(N1CCNCC1)=Nc1ccccc1O2` [Amoxapine], the “LBPA endosome anti-LBPA integrated intensity (z-score)” value in the assay with A431 [1] stood at 3.32; in the assay with HeLa MZ [2], 0.828. The “whole-cell filipin (z-score)” value with A431 [3] is 0.789; in the assay on HeLa MZ [4], -0.797. Moreover, the figures for the “filipin (z-score)” value with A431 [5] and in the assay on HeLa MZ [6] were 2.56 and 1.55, respectively.
For `Oc1c(I)cc(Cl)c2cccnc12` [Clioquinol], the “LBPA endosome anti-LBPA integrated intensity (z-score)” value in the assay on A431 [1] was -0.492; in the assay with HeLa MZ [2] it was -0.976. Besides, the entries for the “whole-cell filipin (z-score)” value with A431 [3] and in the assay on HeLa MZ [4] were -0.314 and 0.216, respectively. Further, the “filipin (z-score)” value in the assay with A431 [5] is -0.526; in the assay on HeLa MZ [6], -0.604.
